Laboratory results reported in PubChem BioAssay.

System: Human papillomavirus type 1a protein E7 (residues 44-93)
Assay: HPV1a E7 fragment binders on microarrays, primary screen, biochemical, small-molecule microarray, residues 44-93, 635 nm fluorescence (AID 1108);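 note: E7 fragment applied at 1 µg/mL in TBST for 1 h at 4 C; score combines spot fluorescence with its signal to noise ratio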
Conditions: small-molecule microarray binding, fluorescence 635 nm; higher = more signal

| Compound | composite z-score |
| --- | --- |
| COCCCNC(=O)[C@@]1(Sc2ccc(C)cc2)CC(=O)N(C2CCCCC2)[C@@H]1c1ccc(CO)cc1I | 1.01 |
| [N-]=[N+]=NCc1ccccc1C[C@]1(C(=O)O)COC(c2ccc(OCCCO)cc2)=N1 | -0.523 |
| COC(=O)[C@@]1(Cc2ccc(OC)cc2)[C@H]2c3cc(C(=O)N(C)C)n(Cc4ccsc4Br)c3C[C@H]2CN1C(=O)c1ccccc1 | 0.835 |
| CCCCC(=C=CC[C@@H](O)c1ccc(OCCO)cc1)C[C@@H](O)c1ccccn1 | -0.0715 |
| O=C1NC(=O)C2C1C=CC(C(O)c1cccc(O)c1)N2Nc1ccc(Cl)cc1Cl (centres undefined) | -0.429 |
| [N-]=[N+]=NCc1ccccc1C[C@]1(C(=O)NCc2ccccc2)N=C(c2ccc(OCCCO)cc2)O[C@H]1c1ccccc1CN=[N+]=[N-] | 1.42 |
| O=C1O[C@H](c2ccccc2)[C@H](c2ccccc2)N2[C@H]1[C@@H](C(=O)N1CCN(c3ncccn3)CC1)[C@]1(C(=O)Nc3ccccc31)[C@H]2c1ccc(O)cc1 | 1.43 |
| COC(=O)[C@@]1(Cc2ccc(F)cc2)[C@H]2c3cc(C(=O)N4CCCC4)n(CCO)c3C[C@H]2CN1C(=O)c1ccccc1 | 0.0213 |
| O=C1NC(=O)C2C1C=CC(C(O)c1ccc(F)cc1)N2Nc1ccccn1 (centres undefined) | 0.164 |
| CC[C@H](C)C(=O)O[C@H]1CC[C@]2(C)C3=C(CCC2C1(C)C)[C@]1(C)CC[C@H]([C@H](C)CCCC(C)C)[C@@]1(C)CC3 (some centres undefined) | 0.758 |
| CCCC[C@H]1OB(O)C[C@H]2C1=C(COC)C[C@H]1C(=O)C=CC(=O)[C@H]12 | 0.275 |
| CCCCCCCCCCC(O)C1C=CC2C(=O)N(C)C(=O)C2N1N1CCCCC1 (centres undefined) | -0.469 |
| C=CC[C@]1(C(=O)NCCCOC)N=C(c2ccc(OCCCO)cc2)O[C@H]1c1ccccc1 | 1.44 |
| CC1CC/C=C\[C@H]2OC34C=CCN(c5ccc(Cl)cc5)C(=O)[C@H]3N(CCCO)C(=O)[C@]4(C)C2C(=O)O1 (some centres undefined) | -0.678 |
| C=C(CC1([C@@H](NP(=O)(c2ccccc2)c2ccccc2)[C@H]2C[C@@H]2CCN(C(=O)OCC)S(=O)(=O)c2ccc(C)cc2)CC1)c1ccccc1 | 1.39 |
| COCC1=C([C@H](O)CCc2ccccc2)[C@H](CO)n2c(=O)n(-c3ccccc3)c(=O)n2C1 | -0.253 |
| COC(=O)c1ccc([C@H](NC(=O)c2ccccc2)[C@]2(C)C[C@H]2C2CCCCC2)cc1 | 1.3 |
| COCCOC(=O)N1C(=O)[C@@]2(c3cc(C#CC4=CCCCC4)ccc31)[C@H](c1ccccc1OCCO)N1[C@H](c3ccccc3)[C@H](c3ccccc3)OC(=O)[C@H]1[C@@H]2C(N)=O | 1.32 |
| C=CCC(OC(C)=O)[C@@H]1[C@@H](N(Cc2cc3ccccc3o2)C(=O)Cc2ccc(OC)cc2)c2cc(OCCCO)ccc2N1C(=O)Cc1ccc2ccccc2c1 (some centres undefined) | -0.687 |
| COc1ccc([Si](C)(C)[C@H]2[C@H](CCO)O[C@@]3(C(=O)N(Cc4ccccc4)c4ccc(N(C=O)c5ccccc5)cc43)[C@@H]2C)cc1 | 1.21 |
| CC(C)CNC(=O)[C@@H]1c2ccccc2C(=O)N(Cc2ccccc2Cl)[C@H]1c1ccc(CO)cc1 | 1.07 |
| CCCCNC(=O)c1ccc(C#C[Si](C)(C)C)c(OC(C)=O)c1 | 0.315 |
| COc1cc2c(cc1O)C(c1ccc(CN3CCCC3)cc1)N(Cc1cccc(OC(F)(F)F)c1)CC2 (centres undefined) | 0.743 |
| C=CCOC(=O)[C@H]1[C@@H]2C(=O)O[C@@H](c3ccccc3)[C@@H](c3ccccc3)N2[C@@H](c2ccc(OCCOC(=O)[C@H]3C[C@H]4C(=O)NCC(=O)N4[C@H]3c3ccc(O)cc3)cc2)[C@]12C(=O)Nc1ccc(I)cc12 | 0.429 |
| NC(=O)N1C(=O)C2C(C1=O)C1C=C(CCCO)C2C(c2ccc(CN3CCCC3)cc2)N1Cc1cccc(OC(F)(F)F)c1 (centres undefined) | 0.433 |
| C=C(CCCC)C(=O)CC[C@H](OC(C)=O)c1ccccc1OCCO | -0.0354 |
| C=CCC(OC(C)=O)[C@@H]1[C@@H](N(Cc2cccc3ccccc23)C(=O)c2ccc(-c3ccccc3)cc2)c2cc(OCCCO)ccc2N1C(=O)c1ccc2ccccc2n1 (some centres undefined) | 0.237 |
| COC(=O)[C@@]1(Cc2ccccc2)[C@@H]2[C@@H](CC(=O)[C@H]2CC(=O)C(=O)N(C)C)CN1C(=O)c1ccccc1 | 0.426 |
| COCCOC(=O)N1C(=O)[C@@]2(c3cc(C#Cc4ccc(OC)cc4)ccc31)[C@H](C(=O)Nc1nc3ccccc3s1)[C@H]1C(=O)O[C@H](c3ccccc3)[C@H](c3ccccc3)N1[C@@H]2c1ccccc1OCCO | 0.773 |
